The source of these data is PMC4552634, “A New Set of Chemical Starting Points with Plasmodium falciparum Transmission-Blocking Potential for Antimalarial Drug Discovery” (PLoS ONE, 2015).

The whole screen tested about 13,000 compounds, of which about 3,200 (25%) showed an effect of 50% or more. This is one part of the list.

This assay relates to P. falciparum stage V gametocytes. The arrangement: BacTiter-Glo ATP luminescence viability of purified stage V gametocytes in 384-well plates, per cent inhibition versus DMSO. The note with it: 48 h, 5 µM; inhibitor.
As a reminder, the % Inhibition is the change of the read-out against control, counted positive when it falls. Take `CN(C)CCOc1cc(NC(=O)Nc2ccc(Cl)cc2C(F)(F)F)ccc1I` [TCMDC-139125]: the “% Inhibition” value is -26.77%.
The same measure for `COc1ccc(Cn2c(Nc3cccc(C(F)(F)F)c3)nc3cc(C(=O)NCCN4CCCC4)ccc32)cc1Cl` [TCMDC-138532]: -18.24%; for `O=C(NCc1cccc(C(F)(F)F)c1)c1ccc(CNC(=O)c2ccc(O)c(-c3ccc(Cl)c(Cl)c3)c2)cc1` [TCMDC-140834]: 9.818%; for `CCC(C)NC(=O)Nc1ccc(-c2cccc(-c3nc4ccccc4[nH]3)c2)cc1` (stereo not drawn) [TCMDC-133241]: 3.681%.
To `COc1ccc([N+](=O)[O-])cc1N(Cc1ccccc1-c1ccccc1)S(=O)(=O)c1ccc(C(F)(F)F)cc1[N+](=O)[O-]` [TCMDC-141596] belongs 92.47%.
`O=C(Nc1ccc2nc(-c3ccc4nc(NC(=O)C5CCCCC5)sc4c3)[nH]c2c1)C1CCCCC1` [TCMDC-125768]: the “% Inhibition” value turned out to be -44.12%.
To `CCC(C)NC(=O)Cn1c2ncccc2c(=O)n1-c1ccc(C)cc1` (stereo not drawn) [TCMDC-124738] belongs -0.9664%; to `O=C(c1ccco1)N1CCN(c2nc(-c3ccc(Cl)cc3)nc3ccccc23)CC1` [TCMDC-124753], 14.1%.
With `O=C(Nc1ccc(CCNCc2ccccc2)cc1)Nc1ccc(OC(F)(F)F)cc1` [TCMDC-141914], the “% Inhibition” value worked out at -0.1841%.
To `O=C(/C=C/c1ccc(Cl)c(Cl)c1)NCCCCCN1C2CCC1CC(c1c[nH]c3ccccc13)C2` (stereo not drawn) [TCMDC-139239] belongs -9.344%.
To `Cc1cccc2nc(-c3cccc(-c4ccc(NC(=O)NC5CC5c5ccccc5)cc4)c3)[nH]c12` (stereo not drawn) [TCMDC-133252] belongs -20.42%; to `CC(C)c1ccc(NC(=O)c2ccc(C(=O)NC3CCN(Cc4ccsc4)C3)cc2)cc1` (stereo not drawn) [TCMDC-136745], -11.55%.
The same measure for `COc1ccc(CN2CCC(NCc3cccc(-n4ccnc4)c3)CC2)cc1` [TCMDC-141651]: 14.29%; for `Cc1ccccc1-c1nc2c(CN3CCC(O)(c4ccccc4)CC3)c(O)ccc2[nH]1` [TCMDC-136533]: 40.24%.
Take `Cc1c(Cc2ccc(C(C)C)cc2)cnc2nc(N)nc(N)c12` [TCMDC-138044]: the “% Inhibition” value is recorded as 4.775%.
The same measure for `CN1CCN(c2ccnc3ccc(NC(=O)Nc4ccc(-c5ccncc5)c(C#N)c4)cc23)CC1` [TCMDC-139268]: 80.15%; for `CN1CCN(Cc2ccc(-c3ccc4c(Nc5ccc(Oc6ccccn6)cc5)ccnc4c3)o2)CC1` [TCMDC-138420]: 73.84%.
To `Cc1cc(Nc2ncc3c(n2)N(C2CCC2)CC3)ccc1N1CCN(C)CC1` [TCMDC-134146] belongs 20.06%; to `CC(=O)Nc1ccc(CN2CCC(NC(=O)c3ccc(-c4cccc(C(F)(F)F)c4)s3)CC2)cc1` [TCMDC-134332], 3.235%.
With `O=C(/C=C/c1c(Cl)cccc1Cl)NC1CCC(CN2C3CCC2CC(c2c[nH]c4ccccc24)C3)CC1` (stereo not drawn) [TCMDC-140103], the “% Inhibition” value is 74.61%.
To `CCc1nc(N)nc(N)c1-c1ccc(C(C)(C)C)cc1` [TCMDC-137367] belongs 5.64%; to `CN1CCC(c2ccc(NC(=O)c3ccc(-c4cccc(C(F)(F)F)c4)o3)cc2)CC1` [TCMDC-134195], 6.508%.
To `O=S(=O)(Nc1cccc(CCN2CCC(N3CCCCC3)CC2)c1)c1ccc(Oc2ccccc2)cc1` [TCMDC-134072] belongs 70.07%.
The same measure for `COc1cc2nc(SCCCC#N)n(C3CCCCCC3)c(=N)c2cc1OC` [TCMDC-123768]: 60.07%; for `CCCCNC(=O)[C@H](CC1CCCCC1)NC(=O)c1ccc(O)c(-c2ccc(Cl)c(Cl)c2)c1` [TCMDC-140841]: 30.41%.
`CC(C)Oc1ccc(C=CC(=O)Nc2noc3ccccc23)cc1` [TCMDC-125292]: the “% Inhibition” value worked out at 41.66%.
As for `CCN(CC)CCn1c2ccccc2c2ccc(C(=O)Nc3ccc4sc(C)nc4c3)cc21` [TCMDC-135280], the “% Inhibition” value came to -1.763%.
The same measure for `O=C(NC1CCN(c2ccnc3cc(Cl)ccc23)C1)c1ccccc1F` (stereo not drawn) [TCMDC-133660]: -3.046%.
To `COc1ccc(CN2CCC(C(=O)Nc3cccc(-c4cccc(Cl)c4)c3)CC2)cc1O` [TCMDC-124610] belongs -57.51%.
To `O=C(NCCCCN1CCC(c2ccc3c(c2OCCO)CCCC3)CC1)c1ccc2oc(-c3ccc(C(F)(F)F)cc3)cc2c1` [TCMDC-138771] belongs 113.6%.
On to `CCc1c(C)nc(-n2nc(C)cc2NC(=O)c2ccc(OC)cc2OC)[nH]c1=O` [TCMDC-124937], for which the “% Inhibition” value was determined as 1.355%.
For the molecule `O=C(NC(NC(=S)Nc1ccc([N+](=O)[O-])cc1)C(Cl)(Cl)Cl)c1cccc(Cl)c1` (stereo not drawn) [TCMDC-124130], the “% Inhibition” value was -46.64%.
To `CCNc1cc(C)nc(Nc2ccc(NS(=O)(=O)c3cc(OC)ccc3OC)cc2)n1` [TCMDC-124953] belongs -19.07%.
The same measure for `COc1ccc2c(N/N=C/c3ccccc3[N+](=O)[O-])cc(C)nc2c1` [TCMDC-142088]: -15.58%.
`COc1ccc2c(c1C1CCN(CCCCNC(=O)c3ccc(-c4ccc(Cl)cn4)cc3)CC1)CCCC2` [TCMDC-138576]: the “% Inhibition” value is reported as -10.77%.
The same measure for `COc1cc(NC(=O)/C=C/c2cc(F)cc(F)c2F)cc(OCCN2CCC(O)(c3ccccc3)CC2)c1` [TCMDC-140936]: -10.33%; for `Cc1ccnc(NC(c2cccc(Cl)c2Cl)c2ccc3cccnc3c2O)c1` (stereo not drawn) [TCMDC-123997]: 94.28%; for `COc1ccc2nccc(CCN3CC(O)C(CNCc4ccc5c(n4)NC(=O)CS5)C3)c2n1` (stereo not drawn) [TCMDC-136132]: 27.64%.
To `O=C(NC1CCC(CN2CCC(c3c[nH]c4ccccc34)CC2)CC1)c1ccc(-c2cc(C(F)(F)F)ccc2Cl)o1` (stereo not drawn) [TCMDC-140350] belongs -5.918%; to `COc1ccc2ccc(F)c(CC(=O)N3CCOC(CNCc4cccc(-c5ccc(F)cc5)n4)C3)c2n1` (stereo not drawn) [TCMDC-135026], -25.99%; to `CCCCOC(=O)NCCCC[C@H](NC(=O)OC(C)(C)C)C(=O)N[C@H](C(=O)OC(c1ccccc1)c1ccccc1)[C@H]1O[C@@H](n2ccc(=O)[nH]c2=O)[C@@H]2OC(C)(C)O[C@@H]21` [TCMDC-131947], 9.174%.
To `COc1cccc(-c2nn(C)c3sc(C(=O)NCCN(C)Cc4ccccc4)cc23)c1` [TCMDC-123583] belongs -8.796%.
